Consider 40 compounds from PubChem BioAssay (EPA / NIEHS).

One may read the AC50 as the midpoint of the concentration-response curve, whichever way the signal moves.

Active and inactive are the calls of the source. The calls were made as follows: active = hit-call score of the fitted dose curve at least 0.9, where 1 is the maximum; inactive = score below 0.9.

Read-out in this assay: growth arrest and DNA damage 45 (GADD45G), GADD45G (gene 10912)
The assay can be described thus: LTEA_HepaRG_GADD45G: Life Technologies and Expression Analysis (LTEA) Assay for growth arrest and DNA damage 45 (GADD45G) using HepaRG (AID 2283499). The following applies: mRNA level, 48 h; actives raise or lower the signal. On the procedure: LTEA_HepaRG is a cell based, multiplexed-readout assay that uses HepaRG, a human liver cell line, with measurements taken at 48 hours after chemical dosing on a 96-well plate.LTEA_HepaRG_GADD45G is one of 102 assay component(s) measured in the LTEA HepaRG cell culture assay. It is a marker of Cell proliferation, survival, death.Data from the assay component LTEA_HepaRG_GADD45G was analyzed into 1 endpoint. This assay endpoint, LTEA_HepaRG_GADD45G, was analyzed with bidirectional fitting relative to DMSO as the negative control and baseline of activity. Using a type of inducible reporter, measures of mRNA induction for gain or loss-of-signal activity can be used to understand regulation of transcription factor activity. To generalize the intended target to other relatable targets, this assay endpoint is annotated to the mutagenicity response intended target family, where the subfamily is Cell proliferation, survival, death.
A total of 1060 chemcials from the ToxCast library were tested in eight-point concentration-response experiments. Cell culture and cytotoxicity assays were conducted at Thermo Fisher Scientific's Custom Services facility (Madison, WI). A single lot of human HepaRG cells (Thermo Fisher Scientific, Frederick, MD) was used for the cell culture experiments. 96-well format collagen type I coated plates of human HepaRG cells were prepared using established methods. Briefly, cryopreserved HepaRG cells were thawed, plated at a density of approximately 100,000 cells/well in HepaRG Thaw, Plate, and General Purpose media (HPRG770, Thermo Fisher Scientific), and incubated for 48 hours. 0.5% DMSO was selected as vehicle control to balance the requisite need of DMSO in HepaRG cultures to maintain differentiation (for example, baseline metabolism, proportions of hepatocytes vs. cholangiocytes), while enabling further hepatic receptor pathway activation (for example, PXR and CAR) in response to chemical exposure. 48 hours after plating, the culture medium was replaced with HepaRG Serum-Free Incudtion Media. Cells were exposed to each test chemical in duplicate and maintained in CO2 incubators for another 48 hours. Chemical plates were thawed to room temperature and 200x concentrations of treatment groups were prepared. 8-point conentration-reponse curves were made with the highest exposure at 100 uM, followed by half-log dilutions, all in 0.5% DMSO. Each test plate contained variouse controls, induction positive controls (1mM phenobarbital), cytotoxicity positive controls ([…] aflatoxin B1), vehicle controls (0.5% DMSO), and total lysis controls (0.5% DMSO). Cell morphology images were taken using an Essen IncuCyte FLR automated microscope, with six 96-well plates imaged in about 24 minutes. Images were captured and exported and JPEG files. Spent culture media was transfered to black-well plates for the LDH assay, and remaining media was sorted at -80 C for later use. Cells were treated with RLT buffer and frozen until shipped for gene expression analysis. Total RNA was isolated from the cell suspension in 75 uL of Buffer RLT (Qiagen, Germantown, MD 20874) by Quintiles/Expression Analysis (Durham, NC) using a custom isolation procedure. Total RNA from each plate well was transferred to a preamplification plate. Fluidigm's 96.96 Dynamic ArrayTM (Fluidigm, Amsterdam, the Netherlands) technology was used for gene expression analyses by quantitative reverse transcription polymerase chain reaction (qRT-PCR, performed by Quintiles/Expression Analysis, Durham, NC)89. Standard TaqManTM Assays (Applied Biosystems/ThermoFisher Scientific, Foster City, CA) were used to assess the expression of 93 genes selected based on their selectivity and sensitivity to important hepatic receptors known to be modulated by environmental chemicals; importance in human hepatocyte functionality; and hepatotoxicity. […]
As for `O=C(OCCCCCCOC(=O)c1ccccc1)c1ccccc1`, the compound was called inactive.

In the case of `CN(C[C@@H](CC[N+]12CCC(C3CCCCC3)(CC1)CC2)c1ccc(Cl)c(Cl)c1)C(=O)c1cc(C(F)(F)F)cc(C(F)(F)F)c1`, the call was inactive. In the case of `CCO[Si](CCCNC(N)=O)(OCC)OCC`, the compound was called inactive. Still for that read-out and setting: in the case of `Cc1occc1C(=O)Nc1ccc(C(=O)N2CCC(F)(F)/C(=C\C(=O)N3CCC(N4CCCCC4)CC3)c3ccccc32)cc1` it was “inactive”; in that of `CCCCCCCCCC(=O)O`, “inactive”. The same measure, in the same setting: the value for `CCCCCCCCCCCCO` was “inactive”; that for `CC1=CC(=O)/C(=C(/C)O)C(=O)O1` was “inactive”. Regarding `Cc1ccc2oc(CN(Cc3ccccc3)C(=O)Nc3c(F)cc(F)cc3F)c(-c3ccc(Cl)cc3)c2c1`, the AC50 was 77.2 µM (active).

`COc1cccc([C@H](O)C2CCN(CCc3ccc(F)cc3)CC2)c1OC`: the AC50 is 69.1 µM (active). `O=c1ccc2ccccc2o1`: the call was inactive. The same measure, in the same setting: in the case of `O=C1CCC(C2CCCCC2)CC1` it was “inactive”. Still for that read-out and setting: in the case of `CCN(Cc1cccc(S(=O)(=O)O)c1)c1ccc(C(=C2C=CC(=[N+](CC)Cc3cccc(S(=O)(=O)O)c3)C=C2)c2ccccc2S(=O)(=O)[O-])cc1` it was “inactive”; in that of `Oc1ccccc1`, “inactive”. The same measure, in the same setting: in the case of `Cc1cn([C@H]2C[C@H](N=[N+]=[N-])[C@@H](CO)O2)c(=O)[nH]c1=O` it was “inactive”; in that of `CC[C@H](NC(=O)c1cc(F)ccc1NS(=O)(=O)c1cccc2cccnc12)c1ccccc1`, “inactive”.

On to `O=C1O[C@H]([C@@H](O)CO)C(O)=C1O`, for which the call was inactive.

Take `CC(C)(C)c1cc(/C=C2\SC(N)=NC2=O)cc(C(C)(C)C)c1O`: the half-maximal activity concentration (AC50) is 21.5 µM (active). Turning to `NCc1cccc(C2CCN(C(=O)c3ccc(C#Cc4ccccc4F)o3)CC2)c1`, the compound was called inactive. The same measure, in the same setting: in the case of `Oc1ccc2ccccc2c1` it was “inactive”. Regarding `CN(C)c1ccc(C(=C2C=CC(=[N+](C)C)C=C2)c2ccc(N(C)C)cc2)cc1`, the half-maximal activity concentration (AC50) is 11.7 µM (active). Same read-out and setting: the value for `CC/C(=C(/CC)c1ccc(O)cc1)c1ccc(O)cc1` was 71.7 µM (active); that for `CCCCCCCCCCCC[N+](C)(C)C` was 78 µM (active). Consider `O=C(O)Cc1cc(I)c(Oc2ccc(O)c(I)c2)c(I)c1`, for which the AC50 is 70.3 µM (active). As to `Cc1cccc2ccccc12`, the compound was called inactive.

As to `C[C@]12CC[C@@H]3c4ccc(O)cc4CC[C@H]3[C@@H]1CC[C@H]2O`, the compound was classed as inactive. In the case of `CC(C)(C)c1csc(-c2cc3cc(OCc4ccccc4CC(=O)O)ccc3o2)n1`, the AC50 was 12.1 µM (active). With `CC[C@@H]1C[C@H](N(Cc2cc(C(F)(F)F)cc(C(F)(F)F)c2)C(C)=O)c2cc(C(F)(F)F)ccc2N1C(=O)OC(C)C`, the outcome was inactive. Same read-out and setting: in the case of `CCN(Cc1cccnc1)C(=O)c1cccc(Cl)c1[C@]1(C)C(=O)N(Cc2ccc(OC)cc2OC)c2ccc(Cl)cc21` it was “inactive”; in that of `c1ccc2n[nH]nc2c1`, “inactive”. On the same count and under the same terms, the value for `Cc1c2ccccc2c(C)c2c1ccc1ccccc12` was “inactive”. Consider `CCCCCCCCOc1ccc(C(=O)c2ccccc2)c(O)c1`, for which the result was inactive.

With `OC12N=C(c3ccccc3)SC1Cc1cc(Cl)ccc12` (stereo not given), the half-maximal activity concentration (AC50) was 2.05 µM (active). As for `Cc1oc2c(NC(=O)c3c(Cl)cccc3Cl)cccc2c1C(C)(C)O`, the result was inactive.

On to `CC(C)(c1cc(Br)c(O)c(Br)c1)c1cc(Br)c(O)c(Br)c1`, for which the compound was called inactive. On to `COc1cc(C(=O)NC2CCN(C)CC2)ccc1Nc1ncc2c(n1)N(C1CCCC1)CC(F)(F)C(=O)N2C`, for which the AC50 was 85.6 µM (active).

Take `O=c1c(-c2ccc(O)cc2)coc2cc(O)cc(O)c12`: the result was inactive. Consider `CCCOC(=O)c1cc(O)c(O)c(O)c1`, for which the result was inactive. For the compound `COCC(C)OCC(C)OCC(C)O` (stereo not given), the compound was called inactive.

For `CCCCOC(=O)c1ccc(O)cc1`, the call was inactive. Still for that read-out and setting: in the case of `O=c1[nH]sc2ccccc12` it was “inactive”.
